Source: PubChem (The Scripps Research Institute Molecular Screening Center)
DAX1 inh-1: DAX1 (NR0B1) inhibitors on StAR promoter, primary screen, cell-based, luminescence, SF-1 (NR5A1), full-length DAX-1 | HEK293T StAR-luciferase reporter, SF-1/DAX-1 repression relief | inhibition, % at 6.8 µM | 370,000 compounds, 1.1% hits | AID 652010, 2013;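 active = inhibition above the mean over all tested compounds plus 3 SD, cut at about 3.6% in these data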;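 note: higher inhibition means more luminescence from relief of DAX-1 repression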
hcDAF-12 act: H. contortus DAF-12 nuclear receptor activators, primary screen, cell-based, luminescence, HEK293, lit1-tk-luc reporter; AID 652067, 2013; activation, % at 6.8 µM; 370,000 compounds, 1.4% hits; HEK293 hcDAF-12 lit1-tk-luc reporter; 0% DMSO, 100% Δ7-dafachronic acid;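 active = activation above the mean of all tested compounds plus 3 SD, cut at about 5.5% in these data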
ssDAF12 agonist: S. stercoralis DAF-12 nuclear receptor activators, primary screen, cell-based, luminescence, HEK293, GRIP1 co-expression, lit1-tk-luc; Nuclear hormone receptor DAF-12 (Strongyloides stercoralis); 370,000 compounds, 1% hits; HEK293 ssDAF-12/GRIP1 lit1-tk-luc reporter; % of 3 µM dafachronic acid response; AID 652126, 2013; activation, % at 6.8 µM;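 active = activation above the mean over all tested compounds plus 3 SD, cut at about 0.9% in these data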
DAX1 inh-2: DAX1 (NR0B1) inhibitors, primary screen, cell-based, HEK293, Gal4-DAX1, luciferase luminescence; Nuclear receptor subfamily 0 group B member 1 (Homo sapiens), P51843; HEK293 Gal4-DAX1 luciferase reporter; inhibition, % at 6.75 µM; 340,000 compounds, 0.99% hits; AID 504766, 2011;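 active = inhibition above the mean over all tested compounds plus 3 SD, cut at about 4.2% in these data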;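 note: inhibition shows as a rise in luminescence from relieved DAX1 repression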
Target sequence (P51843 207-470 limits assumed): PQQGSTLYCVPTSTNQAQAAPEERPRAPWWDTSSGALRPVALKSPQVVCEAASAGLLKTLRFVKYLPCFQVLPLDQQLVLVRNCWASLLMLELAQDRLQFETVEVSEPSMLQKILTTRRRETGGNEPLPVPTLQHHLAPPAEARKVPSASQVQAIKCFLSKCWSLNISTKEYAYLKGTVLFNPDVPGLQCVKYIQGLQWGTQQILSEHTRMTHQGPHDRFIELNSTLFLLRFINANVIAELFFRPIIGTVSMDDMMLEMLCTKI
hgDAF-12 ag: H. glycines DAF-12 receptor agonists, primary screen, cell-based, luminescence, HEK293, GAL4 fusion, UAS-luciferase; HEK293 GAL4-hgDAF12 UAS-luciferase reporter, agonist luminescence; normalized to butyrate control; 370,000 compounds, 1.8% hits; activation, % at 6.8 µM; Nuclear hormone receptor DAF-12 (Heterodera glycines), GAL4 fusion; AID 687014, 2013;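 active = activation above a cutoff set at the mean of all screened compounds plus 3 SD, cut at about 10% in these data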
Hits are given with their value. Hits are enriched below; roughly 4.1% of the tested compounds scored in any of these assays.

What do the screens show for `CCOC(=O)/C(C#N)=C/Nc1ccccc1OC(F)(F)F`?
DAX1 inh-1: inactive; hcDAF-12 act: inactive; ssDAF12 agonist: 1.5; hgDAF-12 ag: inactive

What do the screens show for `C[C@H](CO)N1C[C@H](C)[C@@H](CN(C)C(=O)Nc2ccccc2F)Oc2ncc(Br)cc2C1=O`?
DAX1 inh-1: inactive; hcDAF-12 act: inactive; ssDAF12 agonist: inactive; DAX1 inh-2: inactive; hgDAF-12 ag: inactive

What do the screens show for `CCCOc1ccccc1/C=C(\C#N)C(=O)Nc1cccnc1`?
DAX1 inh-1: inactive; hcDAF-12 act: inactive; ssDAF12 agonist: inactive; DAX1 inh-2: 5.0; hgDAF-12 ag: inactive

How did Cc1ccc(S(=O)(=O)NCC(=O)OCC(=O)Nc2ccccc2OC(F)F)cc1 do in these assays?
DAX1 inh-1: inactive; hcDAF-12 act: inactive; ssDAF12 agonist: inactive; DAX1 inh-2: 5.9; hgDAF-12 ag: inactive

How did COCCn1c(SCC(=O)Nc2ccc(C)cc2C)nc2c(oc3ccccc32)c1=O do in these assays?
DAX1 inh-1: inactive; hcDAF-12 act: inactive; ssDAF12 agonist: 0.9; DAX1 inh-2: inactive; hgDAF-12 ag: inactive

How did C=C(C)c1cccc(C(C)(C)NC(=O)Nc2nncs2)c1 do in these assays?
DAX1 inh-1: inactive; hcDAF-12 act: inactive; ssDAF12 agonist: inactive; DAX1 inh-2: 4.8; hgDAF-12 ag: inactive

How did O=C1/C(=C\c2ccccc2)CCc2c1[nH]c1ccccc21 do in these assays?
DAX1 inh-1: inactive; hcDAF-12 act: inactive; ssDAF12 agonist: inactive; DAX1 inh-2: inactive; hgDAF-12 ag: 13.1

How did CN[C@H]1C[C@H]2c3[nH]c4c(-c5cccc(C)c5)cccc4c3CCN2C(=O)[C@H]1[C@H](C)O do in these assays?
DAX1 inh-1: inactive; hcDAF-12 act: inactive; ssDAF12 agonist: inactive; hgDAF-12 ag: inactive

Results for CCS(=O)(=O)N1CCC(C(=O)Nc2ccc3c(c2)CCC3)CC1 ?
DAX1 inh-1: inactive; hcDAF-12 act: inactive; ssDAF12 agonist: inactive; DAX1 inh-2: inactive; hgDAF-12 ag: inactive

Results for Cc1ccc(-c2nc3sc4c(c3c(=O)n2N)CCCC4)cc1 ?
DAX1 inh-1: inactive; hcDAF-12 act: 5.8; ssDAF12 agonist: inactive; DAX1 inh-2: inactive; hgDAF-12 ag: 12.0

Results for CCOc1cc(OCC)cc(C(=O)N2CCC[C@@H]2C(=O)N2CCC[C@@H]2C(=O)NCc2cccc(OC)c2)c1 ?
DAX1 inh-1: inactive; hcDAF-12 act: inactive; ssDAF12 agonist: inactive; hgDAF-12 ag: inactive

What do the screens show for `Cc1cccc(-n2ncc3c(N4CCOCC4)ncnc32)c1`?
DAX1 inh-1: inactive; hcDAF-12 act: inactive; ssDAF12 agonist: inactive; DAX1 inh-2: inactive; hgDAF-12 ag: inactive

Results for Cn1c(=O)[nH]c(=O)c2c1nc(SCC(=O)O)n2CCOc1ccccc1 ?
DAX1 inh-1: inactive; hcDAF-12 act: inactive; ssDAF12 agonist: 0.9; DAX1 inh-2: inactive; hgDAF-12 ag: inactive

What do the screens show for `COc1ccc(NC(=O)N(CCc2c(C)[nH]c3ccccc23)Cc2cccs2)cc1OC`?
DAX1 inh-1: inactive; hcDAF-12 act: inactive; ssDAF12 agonist: inactive; hgDAF-12 ag: inactive

What do the screens show for `COc1ccccc1N/N=C1\COC(C)(C)CC1=O`?
DAX1 inh-1: inactive; hcDAF-12 act: inactive; ssDAF12 agonist: inactive; DAX1 inh-2: 4.8; hgDAF-12 ag: inactive

Results for Cc1ccc(-n2c(SCc3cccc4ccccc34)nnc2-c2ccccn2)cc1 ?
DAX1 inh-1: inactive; hcDAF-12 act: inactive; ssDAF12 agonist: inactive; hgDAF-12 ag: inactive

Results for NC(=O)c1ccc(N=C2C(=O)Nc3ccc([N+](=O)[O-])cc32)cc1 ?
DAX1 inh-1: inactive; hcDAF-12 act: inactive; ssDAF12 agonist: inactive; DAX1 inh-2: 5.3; hgDAF-12 ag: inactive

What do the screens show for `CCn1c(C)cc(/C=C2/SC(=O)N(C(C)C(=O)OC)C2=O)c1C` (stereo not drawn)?
DAX1 inh-1: inactive; hcDAF-12 act: inactive; ssDAF12 agonist: inactive; DAX1 inh-2: inactive; hgDAF-12 ag: inactive

How did CC(C)n1c(=N)c(C(=O)NCCc2ccccc2)cc2c(=O)n3ccccc3nc21 do in these assays?
DAX1 inh-1: inactive; hcDAF-12 act: inactive; ssDAF12 agonist: inactive; DAX1 inh-2: inactive; hgDAF-12 ag: inactive

What do the screens show for `Cc1nc2ccc(NC(=O)c3ccccc3)cc2s1`?
DAX1 inh-1: inactive; hcDAF-12 act: inactive; ssDAF12 agonist: inactive; DAX1 inh-2: inactive; hgDAF-12 ag: 11.2
